Where “and” joins values, the source holds several entries; their conditions need not be identical. Equal entries are not always repeated. Records with an inconclusive call do not appear. Some compounds were tested as several samples or in several runs, with calls that do not always agree. Calls of active or inactive are those of the source. Unless noted, the call rests on the fitted dose curve; in most records, active means well fitted curve in the direction sought with a large enough effect in the repeat runs; inconclusive means weak or mixed curves; inactive means no such curve, though single readings can be large; an effect the other way counts as inactive or inconclusive.
Key:
[1] = molecular target: Progesterone receptor (Homo sapiens) (UniProt P06401); assay: qHTS assay to identify small molecule agonists of the progesterone receptor (PR) signaling pathway (AID 1346784; calls by dose curve; further: on the % scale 0 is the no-effect control and ±100 the full control effect; nearly all actives have a fitted effect of over 30% in size)
Chain of Progesterone receptor (Homo sapiens) (P06401 whole entry, looked up): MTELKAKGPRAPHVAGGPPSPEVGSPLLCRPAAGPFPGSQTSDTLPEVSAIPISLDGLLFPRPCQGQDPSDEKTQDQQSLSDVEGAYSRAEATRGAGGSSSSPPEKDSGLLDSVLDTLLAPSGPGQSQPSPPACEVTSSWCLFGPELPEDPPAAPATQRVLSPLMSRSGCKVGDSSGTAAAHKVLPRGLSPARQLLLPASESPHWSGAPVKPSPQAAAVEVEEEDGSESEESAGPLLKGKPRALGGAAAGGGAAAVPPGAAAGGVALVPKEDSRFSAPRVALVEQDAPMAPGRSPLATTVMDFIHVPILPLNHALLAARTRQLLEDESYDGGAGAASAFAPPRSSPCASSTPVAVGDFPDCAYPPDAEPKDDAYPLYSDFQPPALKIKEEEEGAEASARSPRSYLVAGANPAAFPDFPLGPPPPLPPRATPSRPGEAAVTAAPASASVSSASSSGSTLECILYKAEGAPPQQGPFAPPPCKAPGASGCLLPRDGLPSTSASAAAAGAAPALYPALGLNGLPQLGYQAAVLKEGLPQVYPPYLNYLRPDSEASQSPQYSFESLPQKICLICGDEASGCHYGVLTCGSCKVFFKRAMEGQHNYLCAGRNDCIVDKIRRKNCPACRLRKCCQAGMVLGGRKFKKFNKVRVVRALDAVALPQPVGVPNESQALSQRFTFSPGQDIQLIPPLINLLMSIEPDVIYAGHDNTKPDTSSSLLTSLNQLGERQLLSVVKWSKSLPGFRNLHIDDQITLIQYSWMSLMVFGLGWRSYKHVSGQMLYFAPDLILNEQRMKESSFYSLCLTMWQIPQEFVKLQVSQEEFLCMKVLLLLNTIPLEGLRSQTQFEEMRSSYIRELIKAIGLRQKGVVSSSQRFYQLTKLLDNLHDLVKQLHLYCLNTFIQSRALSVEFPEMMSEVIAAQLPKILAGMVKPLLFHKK
How it was run: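 The screen uses PR-UAS-bla HEK 293T cells in charcoal-stripped serum (2%). Compounds are applied for 16 hr at 37C after a 6 hr pre-incubation, and reporter activity is detected with a FRET beta-lactamase substrate after 2 hr at room temperature.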

[2] = qHTS assay to identify small molecule antagonists of the TGF-beta/Smad signaling pathway - cell viability counter screen (AID 1346824); further: nearly all actives have a fitted effect of over 50% in size; further: potency means the concentration at half of the fitted maximal effect
How it was run: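 SBE-bla HEK 293T cells were plated overnight at 37 C, then given compounds in DMSO plus TGF-beta1 (added as 0.25 ng/mL solution) for 5 hr. After the bla read, CellTiter-Glo was added to the same wells and luminescence read after 30 min at room temperature.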

[3] = qHTS assay to identify small molecule agonists of the TGF-beta/Smad signaling pathway - cell viability counter screen (AID 1346829); further: nearly all actives have a fitted effect of over 45% in size; further: potency means the concentration at half of the fitted maximal effect
How it was run: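 Same-well cytotoxicity: CellTiter-Glo added after the 2 hr room-temperature beta-lactamase substrate step, luminescence measured 30 min later; cells had 5 hr of compound at 37 C.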

[4] = qHTS assay to identify small molecule agonists of the TGF-beta/Smad signaling pathway (AID 1346859; active means well fitted activation curve with a large enough effect in the signal ratio in the repeat runs, not every such curve was filed as active; the % refers to the signal ratio; further: series mostly up to about 77 µM; on the % scale 0 is the no-effect control and ±100 the full control effect)
How it was run: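 Dual-wavelength fluorescence (460/530 nm emission) quantified beta-lactamase expression under the Smad binding element in HEK 293T cells following 5 hr compound treatment at 37 C.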

[5] = molecular target: Thyrotropin-releasing hormone receptor (Homo sapiens) (UniProt P34981); assay: qHTS assay to identify small molecule antagonists of the thyrotropin-releasing hormone receptor (TRHR) signaling pathway (AID 1346877; active means well fitted inhibition curve with a large enough effect in the repeat runs, not every such curve was filed as active; further: series mostly up to about 51 µM; on the % scale 0 is the no-effect control and ±100 the full control effect)
Chain of Thyrotropin-releasing hormone receptor (Homo sapiens) (P34981 whole entry, looked up): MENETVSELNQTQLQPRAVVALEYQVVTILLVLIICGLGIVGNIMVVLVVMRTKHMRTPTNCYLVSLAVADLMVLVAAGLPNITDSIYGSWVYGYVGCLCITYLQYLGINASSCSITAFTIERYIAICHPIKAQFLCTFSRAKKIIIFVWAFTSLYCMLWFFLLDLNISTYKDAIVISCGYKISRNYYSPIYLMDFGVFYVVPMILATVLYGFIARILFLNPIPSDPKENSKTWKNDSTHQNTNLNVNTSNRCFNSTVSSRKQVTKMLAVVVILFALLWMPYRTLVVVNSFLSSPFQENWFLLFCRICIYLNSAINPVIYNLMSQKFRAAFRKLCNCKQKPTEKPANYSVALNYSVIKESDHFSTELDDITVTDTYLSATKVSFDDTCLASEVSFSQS
How it was run: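 TRHR-expressing HEK293 cells loaded with calcium dye for 2 h at 37 C; compounds pre-incubated 5 min at room temperature before TRH challenge at 1 nM final. Intracellular calcium fluorescence read kinetically for 3 min; 15 concentrations in triplicate.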

[6] = molecular target: Thyrotropin-releasing hormone receptor (Homo sapiens) (UniProt P34981); assay: qHTS assay to identify small molecule agonists of the thyrotropin-releasing hormone receptor (TRHR) signaling pathway (AID 1346891; calls by dose curve; further: series mostly up to about 58 µM; on the % scale 0 is the no-effect control and ±100 the full control effect)
How it was run: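 Kinetic fluorescence (3 min, 1 s intervals) reported intracellular calcium after compound transfer onto TRHR-Hek293 cells pre-loaded with dye for 2 h at 37 °C.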

[7] = Human pregnane X receptor (PXR) small molecule agonists, qHTS cell viability counter screen (AID 1346977); further: nearly all actives have a fitted effect of over 50% in size; further: potency means the concentration at half of the fitted maximal effect
How it was run: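 HepG2 cells stably carrying the PXR-Luc reporter are cultured with 5% charcoal-stripped FBS and treated with compounds for 24hr. CellTiter-Fluor is added at 23hr and fluorescence is read after 1hr.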

[8] = Caspase-3/7 induction in HepG2 cells by small molecules, qHTS assay (AID 1346978); further: on the % scale 0 is the no-effect control and ±100 the full control effect; nearly all actives have a fitted effect of over 15% in size
How it was run: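 Wild-type HepG2 cells (2,000/well) were settled 5 h at 37 C, 5% CO2, then exposed to compounds in DMSO for 17 h. Caspase-3/7 activity was read by luminescence 30 min after adding Caspase-Glo 3/7 reagent at room temperature.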

[9] = Caspase-3/7 induction in CHO-K1 cells by small molecules, qHTS cell viability counter screen (AID 1346979); further: nearly all actives have a fitted effect of over 35% in size; further: potency means the concentration at half of the fitted maximal effect
How it was run: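 Seeding: 1,500 CHO-K1 cells/well. Rest: 5hr, 37C. Treatment: compounds in DMSO, 16hr. Read: CellTiter-Fluor, 1hr, fluorescence.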

[10] = Caspase-3/7 induction in CHO-K1 cells by small molecules, qHTS assay (AID 1346980); further: on the % scale 0 is the no-effect control and ±100 the full control effect; nearly all actives have a fitted effect of over 15% in size
How it was run: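 Wild-type cells were seeded at 1,500 per well and settled 5 hr at 37 C, 5% CO2, then exposed to DMSO-dissolved compounds for 17 hr. Caspase-Glo 3/7 reagent was added, and luminescence was read after 30min at room temperature.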

[11] = Caspase-3/7 induction in HepG2 cells by small molecules, qHTS cell viability counter screen (AID 1346981); further: nearly all actives have a fitted effect of over 30% in size; further: potency means the concentration at half of the fitted maximal effect
How it was run: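 Wild-type HepG2 cells, 2,000/well, settled 5 hr at 37 C, 5% CO2 before compound addition. Viability read by CellTiter-Fluor fluorescence, reagent added after 16 hr compound exposure, then 1 hr at 37C, in the same wells as the caspase read.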

[12] = molecular target: Nuclear receptor subfamily 1 group I member 2 (Homo sapiens) (UniProt O75469); assay: Human pregnane X receptor (PXR) small molecule agonists, qHTS assay (AID 1346982); further: nearly all actives have a fitted effect of over 35% in size; further: potency means the concentration at half of the fitted maximal effect; on activation: on the % scale 0 is the no-effect control and ±100 the full control effect
Chain of Nuclear receptor subfamily 1 group I member 2 (Homo sapiens) (O75469 whole entry, looked up): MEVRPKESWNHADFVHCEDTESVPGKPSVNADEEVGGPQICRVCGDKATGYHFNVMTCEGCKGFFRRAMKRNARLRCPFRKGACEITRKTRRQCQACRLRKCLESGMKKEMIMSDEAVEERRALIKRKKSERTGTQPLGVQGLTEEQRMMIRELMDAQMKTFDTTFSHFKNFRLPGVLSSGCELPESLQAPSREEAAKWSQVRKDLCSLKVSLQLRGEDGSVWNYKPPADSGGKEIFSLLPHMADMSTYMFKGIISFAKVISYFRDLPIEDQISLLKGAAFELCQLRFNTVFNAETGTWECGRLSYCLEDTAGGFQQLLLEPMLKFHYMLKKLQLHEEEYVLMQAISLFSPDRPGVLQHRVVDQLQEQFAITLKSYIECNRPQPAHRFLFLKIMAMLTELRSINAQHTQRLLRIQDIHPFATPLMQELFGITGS
How it was run: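 PXR-Luc HepG2 reporter cells (CYP3A4-driven luciferase) in 5% charcoal-stripped FBS medium, plated 5 h before compound addition, then treated 24 h at 37C. Luciferase read by ONE-Glo luminescence after 30 min at room temperature.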

[13] = molecular target: Cytochrome P450 2D6 (Homo sapiens) (UniProt P10635); assay: Cytochrome P450 Family 2 Subfamily D Member 6 (CYP2D6) small molecule antagonists: luciferase reporter qHTS assay (AID 1671196); further: nearly all actives have a fitted effect of over 50% in size; further: potency means the concentration at half of the fitted maximal effect
Chain of Cytochrome P450 2D6 (Homo sapiens) (P10635 whole entry, looked up): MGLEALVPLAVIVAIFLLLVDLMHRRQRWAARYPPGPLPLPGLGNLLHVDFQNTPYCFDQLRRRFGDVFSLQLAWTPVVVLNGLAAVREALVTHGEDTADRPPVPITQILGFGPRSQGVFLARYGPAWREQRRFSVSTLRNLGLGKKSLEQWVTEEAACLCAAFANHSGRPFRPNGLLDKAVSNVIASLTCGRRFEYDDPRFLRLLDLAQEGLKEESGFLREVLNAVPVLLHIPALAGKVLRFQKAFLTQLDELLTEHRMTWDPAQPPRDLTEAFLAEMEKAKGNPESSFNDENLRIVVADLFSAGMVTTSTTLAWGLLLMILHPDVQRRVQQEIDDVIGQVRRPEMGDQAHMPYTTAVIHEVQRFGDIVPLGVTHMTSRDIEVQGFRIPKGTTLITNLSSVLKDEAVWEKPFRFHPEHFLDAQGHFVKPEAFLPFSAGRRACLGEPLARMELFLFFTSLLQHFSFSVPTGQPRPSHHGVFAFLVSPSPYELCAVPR
How it was run: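 Cell-free P450-Glo system: CYP2D6 with proluciferin substrate was pre-incubated with compound for 10 min, then reacted with NADPH regeneration for 1 h at room temperature. Luciferin product was detected after 20 min, and data were reported as relative luminescence units.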

[14] = molecular target: Cytochrome P450 2C19 (Homo sapiens) (UniProt P33261); assay: Cytochrome P450 Family 2 Subfamily C Member 19 (CYP2C19) small molecule antagonists: luciferase reporter qHTS assay (AID 1671197); further: potency means the concentration at half of the fitted maximal effect; nearly all actives have a fitted effect of over 65% in size
Chain of Cytochrome P450 2C19 (Homo sapiens) (P33261 whole entry, looked up): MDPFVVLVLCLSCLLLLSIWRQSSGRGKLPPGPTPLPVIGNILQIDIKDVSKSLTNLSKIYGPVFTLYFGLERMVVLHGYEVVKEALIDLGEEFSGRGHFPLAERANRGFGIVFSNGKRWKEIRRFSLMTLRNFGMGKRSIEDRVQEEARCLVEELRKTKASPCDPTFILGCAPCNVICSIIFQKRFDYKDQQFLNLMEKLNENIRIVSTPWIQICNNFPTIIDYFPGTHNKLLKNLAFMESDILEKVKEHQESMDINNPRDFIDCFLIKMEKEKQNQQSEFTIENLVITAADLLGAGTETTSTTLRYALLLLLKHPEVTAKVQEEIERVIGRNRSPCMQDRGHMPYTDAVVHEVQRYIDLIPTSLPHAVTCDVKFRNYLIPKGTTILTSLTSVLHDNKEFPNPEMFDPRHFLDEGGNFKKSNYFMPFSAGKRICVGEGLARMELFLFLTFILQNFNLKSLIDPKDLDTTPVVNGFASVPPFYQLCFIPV
How it was run: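 Quantitative high-throughput screen of the Tox21 library using CYP2C19 with proluciferin substrate. Reaction: NADPH regeneration, 37C, 1 h, after 10 min compound preincubation at room temperature. Readout: luminescence.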

[15] = qHTS assay to identify small molecule antagonists of the progesterone receptor (PR) signaling pathway - cell viability counter screen (AID 1346798); further: nearly all actives have a fitted effect of over 50% in size; further: potency means the concentration at half of the fitted maximal effect
How it was run: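 Viability was determined by ATP-based luminescence (CellTiter-Glo) in PR-UAS-bla HEK293T cells cultured in 2% charcoal-stripped serum and incubated 16 hr with compounds under R5020 stimulation.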

[16] = qHTS assay to identify small molecule agonists of the progesterone receptor (PR) signaling pathway - cell viability counter screen (AID 1346799; calls by dose curve; further: on the % scale 0 is the no-effect control and ±100 the full control effect; nearly all actives have a fitted effect of over 45% in size)
How it was run: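 Viability was scored by ATP luminescence (CellTiter-Glo, 30 min, room temperature) in the same wells used for the reporter readout, after 16 hr compound exposure of PR-UAS-bla HEK293T cells.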

[17] = molecular target: Nuclear receptor subfamily 1 group I member 2 (Rattus norvegicus) (UniProt Q9R1A7); assay: Rat pregnane X receptor (rPXR) activation by small molecules, qHTS assay (AID 1346983); details: rPXR luciferase reporter cells, One-Glo luminescence, 24 h; stronger effect = higher value; further: on the % scale 0 is the no-effect control and ±100 the full control effect; nearly all actives have a fitted effect of over 20% in size
Chain of Nuclear receptor subfamily 1 group I member 2 (Rattus norvegicus) (Q9R1A7 whole entry, looked up): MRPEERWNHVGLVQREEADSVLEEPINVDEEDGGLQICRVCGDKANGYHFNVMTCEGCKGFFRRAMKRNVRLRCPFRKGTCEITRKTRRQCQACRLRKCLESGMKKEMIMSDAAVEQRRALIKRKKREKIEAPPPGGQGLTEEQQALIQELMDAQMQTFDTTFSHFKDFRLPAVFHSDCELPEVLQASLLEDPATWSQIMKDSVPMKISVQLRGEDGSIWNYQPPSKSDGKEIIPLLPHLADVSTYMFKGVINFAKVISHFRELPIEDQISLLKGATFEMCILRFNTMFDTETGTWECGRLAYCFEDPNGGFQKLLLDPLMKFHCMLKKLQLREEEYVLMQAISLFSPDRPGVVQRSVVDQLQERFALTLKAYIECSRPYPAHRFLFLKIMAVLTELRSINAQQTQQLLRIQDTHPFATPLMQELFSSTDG
How it was run: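 Cell-based rPXR luciferase reporter assay, 2,000 cells per well, rested 5hr at 37 C before compound addition in DMSO, then 24 hr at 37 C. One-Glo reagent was added and luminescence read after 30 min at room temperature.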

[18] = molecular target: Nuclear receptor subfamily 1 group I member 2 (Homo sapiens) (UniProt O75469); assay: CYP3A4 induction through human pregnane X receptor (PXR) by small molecules, qHTS assay (AID 1346984); further: on the % scale 0 is the no-effect control and ±100 the full control effect; nearly all actives have a fitted effect of over 40% in size
How it was run: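 DPX-2 HepG2 cells carrying a PXR response element and CYP3A4-promoter luciferase construct, treated with compounds 24 hr at 37C. Then P450-Glo CYP3A4 Luciferin-IPA substrate (3uM final) for 3 hr at 37C, One-Glo added, luminescence read.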

[19] = molecular target: Nuclear receptor subfamily 1 group I member 2 (Homo sapiens) (UniProt O75469); assay: Human pregnane X receptor (PXR) activation by small molecules, qHTS assay (AID 1346985); further: on the % scale 0 is the no-effect control and ±100 the full control effect; nearly all actives have a fitted effect of over 40% in size
How it was run: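 DPX-2 cells (HepG2 co-transfected with a PXR response element and a CYP3A4-promoter luciferase construct) were seeded at 2,000 per well, rested 5 hr at 37C, then exposed to DMSO-dissolved compounds for 24 hr. Activation was read as luciferase luminescence.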

C=C(C)C(=O)OCCCCCCCCCC
inactive: Potency [1] | Potency [2] | Potency [3] | Potency [4] | Potency [5] | outcome [6] | Potency [8] | Potency [10] | Potency [13]
active: Potency [7] 48.9 µM | Potency [9] 54.9 µM | Potency [11] 61.6 µM | Potency [12] 30.9 µM | Potency [14] 56.8 µM

c1ccc(C(O[C@@H]2CCCN(CCc3ccc4c(c3)OCO4)C2)c2ccccc2)cc1
active: Potency [7] 61.1 µM | Potency [13] 2.52 µM | Potency [14] 35.6 µM
inactive: Potency [1] | Potency [15] | Potency [2] | Potency [3] | Potency [5] | outcome [6] | Potency [8] | Potency [10] | Potency [12]

CCOC(=O)c1ccc(C2CCC(NC[C@H](O)COc3ccc(O)c(NS(C)(=O)=O)c3)CC2)cc1 (some centres undefined)
active: Potency [7] 56.4 µM | Potency [13] 58.4 µM | Potency [14] 32.8 µM
inactive: Potency [1] | Potency [16] | Potency [2] | Potency [10] | Potency [12]

Cc1c2ccccc2c(C)c2c1ccc1ccccc12
inactive: Potency [1] | Potency [2] | Potency [5] | outcome [6] | Potency [8] | Potency [10] | Potency [13]
active: Potency [15] 27 µM and 30.6 µM | Potency [7] 61.1 µM | Potency [9] 61.1 µM | Potency [12] 30.3 µM and 17.2 µM | Potency [14] 4.98 µM and 3.99 µM
inactive and 61.1 µM (active): Potency [11]

COc1ccc(-c2coc3cc(O)ccc3c2=O)cc1
active: Potency [12] 1.37 µM
inactive: Potency [1] | Potency [2] | Potency [3] | Potency [4] | Potency [5] | outcome [6] | Potency [7] | Potency [8] | Potency [9] | Potency [10] | Potency [11]

CCCCCCCCCCCCCC[N+](C)(C)C
active: Potency [15] 48.5 µM and 33.5 µM | Potency [2] 42.2 µM and 54.9 µM | Potency [7] 52.7 µM and 27.3 µM and 26.6 µM | Potency [9] 59.1 µM and 38.5 µM | Potency [11] 61.1 µM | Potency [13] 3.06 µM and 3.17 µM and 3.47 µM | Potency [14] 63.2 µM
inactive: Potency [1] | Potency [8] | Potency [10] | Potency [12] | max activation [17] -17% | Potency [18] | Potency [19]
54.9 µM (active) and inactive: Potency [3]

From PubChem BioAssay (Tox21)
